The values below come from PubChem BioAssay AID1851 (National Center for Advancing Translational Sciences (NCATS), 2009).

Structures are written as SMILES. The whole screen tested about 16,000 compounds, of which about 4,000 (25%) were called active. Roughly 26% stayed inconclusive and do not appear here. The call rests on the fitted dose curve; in most records, active means well fitted curve in the direction sought with a large enough effect; inconclusive means small, poorly fitted or top-dose-only effect, or effect the other way; inactive means no such curve, though single readings can be large or run the other way. The list is a sample of the results.
On the % scale 0 is the no-effect control and ±100 the full control effect.

Chain of Cytochrome P450 2C9 (Homo sapiens) (P11712 whole entry, looked up): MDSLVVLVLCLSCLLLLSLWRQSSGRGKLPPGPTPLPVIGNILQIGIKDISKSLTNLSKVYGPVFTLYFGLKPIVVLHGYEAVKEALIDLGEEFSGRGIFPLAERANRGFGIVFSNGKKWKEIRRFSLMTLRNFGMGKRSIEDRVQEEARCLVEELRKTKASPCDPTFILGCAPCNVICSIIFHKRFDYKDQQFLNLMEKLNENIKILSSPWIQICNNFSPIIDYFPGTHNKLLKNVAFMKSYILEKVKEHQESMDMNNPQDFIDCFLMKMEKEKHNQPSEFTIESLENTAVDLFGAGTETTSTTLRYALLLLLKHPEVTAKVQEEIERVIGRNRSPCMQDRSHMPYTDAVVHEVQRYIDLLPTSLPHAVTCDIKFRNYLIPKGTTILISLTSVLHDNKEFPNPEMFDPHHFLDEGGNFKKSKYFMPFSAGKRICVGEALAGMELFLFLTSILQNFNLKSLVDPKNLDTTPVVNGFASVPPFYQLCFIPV

The assay has as its target Cytochrome P450 2C9 (Homo sapiens) (UniProt P11712). The assay can be described thus: Cytochrome panel assay with activity outcomes. The following applies: recombinant CYP, pro-luciferin dealkylation, luminescence, p450-cyp2c9; series mostly up to 57.1 µM; activity, negative = inhibition: at the top concentration.
With `C=CCn1c(NCc2ccccc2)nc2ccccc21`, the “activity, negative = inhibition” value was 21.7% (inactive).
On the same count and under the same terms, the figure for `C#CCCCO/N=C1/C[C@@H](O)[C@@H](O)[C@@H]2[C@@H]3C(=O)N(C[C@@H]4CCCO4)C(=O)[C@H]3CC[C@H]12` is -17.1% [at 11.4 µM] (inactive); for `O=C(c1cc(C(F)(F)F)cc(C(F)(F)F)c1)N1CCC2(CC1)CCN(c1ccncc1)CC2` it is -26% (inactive); for `COc1ccc(C2/C(=C(/O)c3ccccc3)C(=O)C(=O)N2CC(C)O)c(OC)c1` (stereo not drawn) it is -19.1% (inactive).
With `CCNc1ncc2nc(C)c(=O)n(C3CC3)c2n1`, the “activity, negative = inhibition” value was -15% (inactive).
On the same count and under the same terms, the figure for `COC(=O)c1ccc(N2CCN(c3ccccc3)CC2)c(NC(=O)C2CC2)c1` is -15.9% (inactive); for `CC(=O)N1CCC2(CCN(Cc3ccncc3)CC2)CC1` it is -25% (inactive).
As to `Cc1cccc(C)c1NC(=O)CCN1C(=O)C2C3CCC(C3)C2C1=O` (stereo not drawn), the “activity, negative = inhibition” value was -43.2% (inactive).
Turning to `CC[C@](N)(C(=O)O)C(C)C`, the activity, negative = inhibition is 1.15% [at 11.4 µM] (inactive).
The same measure, in the same setting: the figure for `Cc1nc(NC(=O)c2ccccc2)sc1-c1csc(Nc2ccc(Cl)cc2Cl)n1` is -7.22% (inactive). Regarding `COC(=O)C1=C(C)NC(C)=C(C(=O)OCCSc2ccccc2)[C@@H]1C`, the concentration at half-maximal activity (AC50) was 3.16 µM (active).
In the case of `C[C@@]12CCC(=O)C=C1CC[C@H]1[C@H]3CC[C@](O)(C(=O)CO)[C@]3(C)CC(=O)[C@@H]12`, the “activity, negative = inhibition” value is 18.5% [at 25.6 µM] (inactive).
Take `COC(=O)[C@@]1(Cc2ccc(F)cc2)[C@H]2c3cc(C(=O)N4CCCC4)n(CCCNc4ncc(C(F)(F)F)cc4Cl)c3C[C@H]2CN1C(=O)c1ccccc1`: the concentration at half-maximal activity (AC50) was 3.16 µM (active).
With `NC(N)=N/N=C(/c1ccccc1)c1ccc(O)cc1O`, the activity, negative = inhibition was -9.7% [at 11.4 µM] (inactive).
Take `O=c1c(-c2nc3ccccc3s2)cccn1Cc1ccccc1`: the AC50 was 3.16 µM (active).
Turning to `CC(Oc1ccc(Cl)cc1)C(=O)/C=C/N(C)C` (stereo not drawn), the half-maximal activity concentration (AC50) was 12.6 µM (active).
In the case of `CCC1(O)c2ccccc2-c2ncccc21` (stereo not drawn), the “activity, negative = inhibition” value was -25.6% (inactive).
Still for that read-out and setting: in the case of `C[N+](C)(C)CCCCCCCCCC[N+](C)(C)C` it was -0.917% [at 25.6 µM] (inactive).
Turning to `FC(F)(F)c1cc(CN2CCC3(CCNCC3)CC2)cc(C(F)(F)F)c1`, the “activity, negative = inhibition” value was 9.64% (inactive).
Consider `CC(C(=O)Nc1ccccc1Sc1ccccc1)N(c1ccccc1)S(C)(=O)=O` (stereo not drawn), for which the AC50 was 4.47 µM (active).
Same read-out and setting: the figure for `COc1ccccc1C(c1nnnn1C(C)(C)C)N1CCN(Cc2ccncc2)CC1` (stereo not drawn) is 0.631 µM (active).
Take `COCCNc1ncnc2ccc(-c3ccc(N(C)C)cc3)cc12`: the activity, negative = inhibition is -3.32% [at 2.29 µM] (inactive).
Take `N#C[C@H](c1ccccc1)N1CCCN([C@@H](C#N)c2ccccc2)C1c1ccccc1O` (stereo partly drawn): the AC50 was 3.16 µM (active).
Still for that read-out and setting: the figure for `CCC(Sc1nc(C)cc(=O)[nH]1)C(=O)Nc1nc2c(s1)CCCC2` (stereo not drawn) is 7.94 µM (active).
As to `O=C(O)c1ccccc1C(=O)Nc1ccc(S(=O)(=O)Nc2nccs2)cc1`, the activity, negative = inhibition is -19.3% [at 25.6 µM] (inactive).
In the case of `CN1CC[C@@]2(CCCN(C(=O)c3cccc(F)c3)C2)C1`, the “activity, negative = inhibition” value was 4.92% (inactive).
For the compound `CO[C@H]1COC(=O)[C@@H](C)COC(=O)[C@@H](COCc2ccccc2)NC(=O)C/C=C\[C@H]1C`, the activity, negative = inhibition is 6.52% [at 11.4 µM] (inactive).
Still for that read-out and setting: the figure for `Cc1noc(C)c1-c1cncnc1N(C)Cc1ccco1` is 17.6% [at 2.29 µM] (inactive).
For the compound `COCC(=O)N1CCC2(CC1)CN(Cc1ccccc1OC)C2`, the “activity, negative = inhibition” value is 16.9% (inactive).
With `CCS(=O)(=O)Nc1ccc(C2=NN(C(=O)c3ccco3)C(c3ccc(C)cc3)C2)cc1` (stereo not drawn), the concentration at half-maximal activity (AC50) was 2.24 µM (active).
For the compound `Cc1ccc(Nc2nc(-c3sc(NC(=O)c4cccc(Cl)c4)nc3C)cs2)cc1`, the “activity, negative = inhibition” value is -1.37% (inactive).
On to `CCOc1ccccc1Nc1nc(-c2sc(NC(=O)c3ccccc3)nc2C)cs1`, for which the AC50 is 2.51 µM (active).
In the case of `O=C(Cn1c(C(F)(F)F)nc2ccccc21)c1ccccc1`, the AC50 was 10 µM (active).
On the same count and under the same terms, the figure for `Cc1ccc(SCCNC(=O)c2ccccc2)cc1` is 17.8 µM (active).
`NOCC(=O)O`: the “activity, negative = inhibition” value was -0.0818% (inactive).
The same measure, in the same setting: in the case of `OCCN1CCN(CCOc2cccc(Cl)c2)CC1` it was -19.2% (inactive).
In the case of `FC(F)(F)c1ccccc1-c1nc(NCc2cccs2)c2ccccc2n1`, the “activity, negative = inhibition” value was -25.9% [at 2.29 µM] (inactive).
`COc1ccc2nc(NCN3C(=O)c4ccccc4C3=O)sc2c1`: the activity, negative = inhibition is -14.8% [at 11.4 µM] (inactive).
As to `O=c1cnc2cnc(Nc3ccccc3)nc2n1C[C@H]1CCCO1`, the “activity, negative = inhibition” value is -25.1% (inactive).
Take `CCOc1ccccc1NC(=O)CCC(=O)O`: the “activity, negative = inhibition” value was 2.66% (inactive).
With `CC(C)(CS)C(=O)N1CCC[C@H]1C(=O)O`, the “activity, negative = inhibition” value is -24.4% [at 25.6 µM] (inactive).
Take `Cc1ccc(S(=O)(=O)N[C@H](C(=O)O)C(C)C)cc1`: the activity, negative = inhibition is -4.41% [at 11.4 µM] (inactive).
`COC(=O)N1CCC2(CC1)CN(C(=O)Nc1ccccc1)C2`: the “activity, negative = inhibition” value was 18.3% (inactive).
The AC50 is the concentration at which the activity in the assay is half-maximal.
On to `Cc1cccc(CNc2cc(-c3ccc(C(=O)N(C)C)cc3)ncn2)c1`, for which the “activity, negative = inhibition” value is 5.16% [at 2.29 µM] (inactive).
Turning to `Cc1ccc(NC(=O)Cn2cnc3c(cnn3C(C)(C)C)c2=O)cc1`, the AC50 is 10 µM (active).
As to `Cc1cccc(CSCCNC(=O)c2ccc(N(C)S(=O)(=O)c3ccccc3)cc2)c1`, the AC50 is 0.562 µM (active).
With `Cn1ccnc1C[C@@](C)(O)c1ccccc1`, the activity, negative = inhibition was 4.93% [at 11.4 µM] (inactive).
With `COc1cccc(/C=N/NC(=O)c2nc(-c3ccccc3)cc(-c3ccccc3)n2)c1`, the AC50 entry was “inactive”.
For `Clc1ccccc1-c1nc(-c2ccccc2)n[nH]1`, the concentration at half-maximal activity (AC50) is 28.2 µM (active).
Turning to `C=Cc1c(C)c2cc3nc(cc4[nH]c(cc5nc(cc1[nH]2)C(C)=C5CCC(=O)O)c(CCC(=O)OC)c4C)[C@@]1(C)C3=CC=C(C(=O)OC)[C@H]1C(=O)OC` (tested in a mixture with another compound), the AC50 was 1.26 µM (active).
As to `Cc1oc(-c2ccccc2F)nc1CSCC(=O)NCc1ccc2c(c1)OCO2`, the AC50 was 4.47 µM (active).
On the same count and under the same terms, in the case of `S=C(S)NCCCn1ccnc1` it was 2 µM (active).
Take `Cc1ccc(NC(=O)/C(=C\c2ccc3c(c2)OCO3)NC(=O)c2ccco2)cc1`: the concentration at half-maximal activity (AC50) was 3.55 µM (active).
With `NS(=O)(=O)c1cc(C(=O)O)cc(N2CCCC2)c1Oc1ccccc1`, the activity, negative = inhibition is 2.98% [at 25.6 µM] (inactive).
Turning to `O=C(N/N=C/c1cccc(OCc2ccccc2)c1)c1cccs1`, the concentration at half-maximal activity (AC50) is 2.51 µM (active).
On the same count and under the same terms, in the case of `O=C(c1cc(C(F)(F)F)cc(C(F)(F)F)c1)N1CCC[C@@]2(CCN(c3ccncc3)C2)C1` it was “inactive”.
With `O=C(NCCOC(=O)c1ccc(C(=O)OCCNC(=O)c2cccnc2)s1)c1cccnc1`, the half-maximal activity concentration (AC50) is 3.98 µM (active).
On the same count and under the same terms, the figure for `Cn1cc(-c2nc3cnc(N4CCNCC4)nc3n(Cc3ccc(F)cc3)c2=O)c2ccccc21` is 10 µM (active).
